GDH-TPI inh: GDH-TPI coupling enzyme inhibitors, primary screen, artefact control for M. tuberculosis FBA inhibitor project, biochemical, absorbance, full deck. GDH-TPI coupled enzyme counterscreen, NADH absorbance. inhibition, % at 4.8 µM. 1.2% of 360,000 active. AID 588335, 2011
CCHF vOTU inh: CCHFV vOTU protease inhibitors, primary screen, biochemical, Pep-AMC substrate, fluorescence. inhibition, % at 11.5 µM. 0.55% of 370,000 active. AID 651958, 2012
Mtb FBA inh: Mtb FBA enzyme inhibitors, primary screen, biochemical, fluorescence, strain H37Rv; Fructose-bisphosphate aldolase (Mycobacterium tuberculosis (strain ATCC 25618 / H37Rv)), …; 2.3% of 360,000 active; inhibition, % at 1 µM; purified M. tuberculosis FBA, fluorescence read-out; in the data active means inhibition above about 27%
Target sequence (P9WQA3 whole entry, looked up): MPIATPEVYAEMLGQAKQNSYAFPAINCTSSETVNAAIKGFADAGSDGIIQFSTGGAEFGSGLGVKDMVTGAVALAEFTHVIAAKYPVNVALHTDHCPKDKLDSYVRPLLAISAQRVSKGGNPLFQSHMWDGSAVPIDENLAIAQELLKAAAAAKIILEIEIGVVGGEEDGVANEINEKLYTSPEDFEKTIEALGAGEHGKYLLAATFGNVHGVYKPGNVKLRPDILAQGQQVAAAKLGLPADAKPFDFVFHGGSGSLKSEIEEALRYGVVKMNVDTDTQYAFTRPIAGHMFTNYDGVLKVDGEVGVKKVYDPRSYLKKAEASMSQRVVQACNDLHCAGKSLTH
BH1578 lux ind: inducers of Vibrio cholerae quorum light production without autoinducers, primary screen, BH1578 luxS cqsA deficient, single point; V. cholerae BH1578 lux reporter, luminescence, 6 h; activation, % at 18.7 µM; 0.16% of 350,000 active; AID 588436, 2011; in the data active means activation mostly above about 9.7%, no sharp cut-off
Of the large screens only hits and unclear results are named; the others gave an inactive call. A selection: hits, their analogues and other compounds. The true share with any hit is near 3.9%. Unless noted, no stated cut-off is given here; in the data, active means inhibition above about 30%; inactive means the rest.

COc1cc2c(cc1OC)n(CC(=O)NC1CCCCCC1)n1c(C)cc(=O)nc21	Mtb FBA inh 113
CCCCn1nnnc1C1(C)CCC(=O)N1CCc1c[nH]c2ccccc12 (stereo not drawn)	none (no result: GDH-TPI inh, Mtb FBA inh, BH1578 lux ind)
COc1ccc(-c2cn3cccnc3n2)cc1NC(=O)C(C)C	GDH-TPI inh 33.7
Cc1ccc(-c2nc3cc(N)ccc3o2)cc1Br	none
O=C(C1CCC(=O)N(C2CC2)C1)N(CCO)Cc1ccccc1 (stereo not drawn)	none
N#Cc1c(C#N)c(-c2ccccc2)n(-c2ccccc2)c1N	none
CN(C)Cc1c(O)ccc2c3c(c(=O)oc12)CCCCC3	Mtb FBA inh active
COc1cc(OC)cc(C(=O)Nc2cc(-c3cn4cccnc4n3)ccc2C)c1	Mtb FBA inh active
N#Cc1c(N)n(-c2ccc(O)cc2)c2nc3ccccc3nc12	none
COc1ccc(N(C(=O)c2snc(C(N)=O)c2N)C(C(=O)NC2CCCC2)c2cc(OC)ccc2OC)c(OC)c1 (stereo not drawn)	none
COc1ccc2cc(C(=O)C3CCCN(C(=O)c4cc(=O)n(C)c(=O)n4C)C3)ccc2c1 (stereo not drawn)	Mtb FBA inh 125.5
Nc1ccc(C(=O)Nc2nc3ccccc3s2)cc1	GDH-TPI inh 34.1
O=C(NCc1nc2ccccc2[nH]1)c1ccco1	none
N#Cc1cc2c(=O)n3ccccc3nc2n(-c2ccccc2Cl)c1=O	Mtb FBA inh active
CN(C)CCCN=c1cc(-c2ccccc2)oc2ccc(Cl)cc12	none
CCOc1ccc(NC(=O)NCC2CCN(c3ccc(OC)cc3)C2)cc1 (stereo not drawn)	GDH-TPI inh 33.3
Cc1ccc(-n2c(=O)c3c(n4cnnc24)-c2ccccc2CC32CCCCC2)cc1	none
COc1cc(/C=C2\SC(=O)NC2=O)ccc1Oc1cnccn1	GDH-TPI inh 36
CCC(C)(C(=O)Nc1ccc2c(c1)OCCO2)N(C(C)=O)c1ccc(C(N)=O)cc1 (stereo not drawn)	GDH-TPI inh 31.8
N#Cc1c(NCCN)nc(-c2ccccc2)c2c1CCCC2	none
Cc1ccccc1S(=O)(=O)N(C)C[C@H]1OCc2cnnn2CCCC(=O)N([C@H](C)CO)C[C@H]1C	none
Cc1ccc(CNc2nnnn2C)cc1	none
COc1ccc(C(=O)N2CCN(c3nc4cc(C)cc(C)c4cc3C#N)CC2)cc1	none
CCOc1ccc(-c2nnc(NC(=O)COc3ccccc3F)o2)cc1	none
C/C(=N\NC(=O)Cn1ccc(C(F)(F)F)n1)c1ccc2c(c1)OCO2	none (no result: BH1578 lux ind)
NC(=O)c1ccc(NCCc2cccs2)cc1	none (no result: GDH-TPI inh, BH1578 lux ind)
O=C(CN1C(=O)S/C(=C\c2cccs2)C1=O)Nc1ccc(O)cc1C(=O)O	GDH-TPI inh 44
COc1ccc(OC)c(-n2nnnc2SCC(=O)Nc2ccccc2N2CCOCC2)c1	none
O=C(Nc1ccnn1C1CCN(C(=O)c2ccc(Cl)cc2)CC1)C1CC1	none
CS(=O)(=O)CC(=O)Nc1ccc2nc3n(c(=O)c2c1)CCCCC3	none
COc1ccc(N=Cc2ccc(N(CCC#N)CCC#N)cc2)cc1	GDH-TPI inh 49.1
O=[N+]([O-])c1ccc(Nc2nc(N/N=C\c3ccc4c(c3)OCO4)nc(N3CCCCC3)n2)cc1	GDH-TPI inh 35
COc1ccc2nc(Nc3nc(C)c(C(C)=O)s3)sc2c1	none
C=CCNC(=S)NN=C1CCC(c2ccccc2)CC1 (stereo not drawn)	none
COc1ccc(CCn2c(=N)c(C(=O)NCCN3CCOCC3)cc3c(=O)n4ccccc4nc32)cc1OC	none
O=C(/C=C/c1ccco1)Nc1nc(-c2ccccn2)cs1	none
CCOP(=O)(OCC)c1nc(-c2cccc3ccccc23)oc1N1CCOCC1	Mtb FBA inh active
CCCCc1cc(=O)oc2cc(C)cc(OCC(=O)O)c12	Mtb FBA inh 152.2
O=S(=O)(c1cccs1)N1CN(Cc2cccs2)c2nc3ccccc3nc21	Mtb FBA inh 103
O=C(c1ccc(N2CCN(C3CC(=O)N(Cc4cccs4)C3=O)CC2)cc1)c1cccnc1 (stereo not drawn)	GDH-TPI inh 33
Oc1ccc(/C=N/n2c(-c3ccccc3)n[nH]c2=S)cc1Br	GDH-TPI inh 47.6
COc1cccc(CN(C)C(=O)Nc2cccc(C(F)(F)F)c2)c1OC	none
COCCCNC(=O)CSc1nc2ccccc2c(=O)n1CCc1ccc(S(N)(=O)=O)cc1	Mtb FBA inh 32.0
O=C(NCCO)c1cccc(-c2cnc3cccnn23)c1	Mtb FBA inh 156.1
Cc1ccc(NC(=O)C2CCN(S(=O)(=O)c3c(C)noc3/C=C/c3ccco3)CC2)nc1	none
COc1ccc(S(=O)(=O)N2CCN(Cc3cc(OC)c(OC)cc3OC)CC2)cc1	none
CN(C)c1ccc(/C=C(/NC(=O)c2ccccc2Cl)C(=O)NCCN2CCOCC2)cc1	GDH-TPI inh 42
CCOc1cc(CN2CCCCC2)ccc1OC	none
O=C1NC(=S)N/C1=C\C=C\c1ccccc1	GDH-TPI inh 33.2
COc1ccccc1N/N=C/c1c(CO)cnc(C)c1O	none
Cc1nn(-c2ccccc2)c(C)c1C(=O)OCC(O)=C(C#N)c1nc2ccccc2[nH]1	none (no result: BH1578 lux ind)
Cc1ccc(-n2c(N)c(C(=O)Nc3ccccc3F)sc2=S)cc1C	GDH-TPI inh 32.9
COc1ccccc1N=Cc1c(O)n(C)c(=O)n(C)c1=O	none
Cn1c(=O)c2[nH]c(N3CCCCC3)nc2n(C)c1=O	none
Cc1cc(C(=O)NCC(=O)O)c(C)o1	none
O=C(O)c1ccc(N/N=C/C2=C(N3CCOCC3)C(=C\c3ccccc3)/CC2)cc1	none
COc1cc(C2C=C(c3cccs3)Nc3ncnn32)cc(OC)c1OC (stereo not drawn)	GDH-TPI inh 41.5 (no result: CCHF vOTU inh)
CCOc1ccc(CCNC(=O)c2cc(-c3ccccc3)c(N3CCOCC3)s2)cc1	none
COc1ccc(NC(=O)C(OC(=O)c2ccc([N+](=O)[O-])o2)c2ccccc2)cc1Cl (stereo not drawn)	none
Cc1oc2c(CN(C)C)c(O)ccc2c(=O)c1-c1cscn1	Mtb FBA inh 66
COc1ccc2c(=O)c(-c3ccccc3)coc2c1	none
CC(C)CN(c1ccccc1)S(=O)(=O)c1nnc(NC(=O)c2ccco2)s1	GDH-TPI inh 34.8
COc1ccc(NC(=O)/C(=C\c2ccc(OC)c(OC)c2)NC(=O)c2ccco2)cc1	GDH-TPI inh 37
S=C(NCCCN1CCOCC1)NCCCN1CCOCC1	none
O=C(CCN1C(=O)S/C(=C\c2ccccc2)C1=O)Nc1ccc(O)cc1C(=O)O	GDH-TPI inh 38
CC(C)CCOP(=O)(c1ccc(N(C)C)cc1)C(O)c1ccccc1F (stereo not drawn)	none
Cc1cc(N2CCOCC2)nc2ccc(NC(=O)CCC(=O)N3CCC(C)CC3)cc12	Mtb FBA inh 54
O=C(c1ccncc1)c1ccc(NS(=O)(=O)c2ccc(Br)s2)cc1	GDH-TPI inh 39
Cc1cc(=O)[nH]c(-c2ccccc2O)n1	none (no result: CCHF vOTU inh)
COc1ccc(-c2cc(=O)c3c(OC)c(OC)c(OC)c(OC)c3o2)cc1	GDH-TPI inh 51
COCCCn1c(SCC(=O)NC(C)C)nnc1-c1ccccc1	none
Cc1csc(NC(=O)CSc2nc3[nH]c(=O)cc(O)c3s2)n1	GDH-TPI inh 31.8
